Experimental data reported in the supplement of paper PMC10849652.
Of roughly 7,900 targets only a part is listed; those with a hit were picked by preference. About 0.6% of all pairs of compound and target were hits.

What was measured:
Assay in all cases: log2 fold change, soluble protein after heating vs DMSO (PISA); higher = thermal stabilisation; K562 cells, 10 uM, 30 min; active = over 0.2 and 3.5 SD of the protein, either way, in both replicates (recomputed)
[1] = compound: Cc1ccc(NC(=O)c2ccc(CN3CC[C@H](N(C)C)C3)c(C(F)(F)F)c2)cc1Nc1nccc(-c2cncnc2)n1 [bafetinib]
Method in brief: (§1)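 K562 cells at 2×10^6 cells/mL were exposed to 10 μM compound for 30 min, then aliquots were heated for 3 min across 48°C-58°C, pooled, and extracted in PBS containing 0.5% NP-40 at 4°C. The supernatant after 21,000xg for 90 min was taken as soluble protein and measured by TMTpro 16plex LC-MS/MS with channel sums equalised. Thermal stability is reported relative to control samples, with values from duplicates. Fold changes are given on a log2 scale.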

[2] = compound: Cc1cccc(CC(=O)N2CCc3c2ccc(-c2cn(C)c4ncnc(N)c24)c3F)n1
Method in brief: as §1

[3] = compound: Cc1cn(-c2cc(NC(=O)c3ccc(C)c(Nc4nccc(-c5cccnc5)n4)c3)cc(C(F)(F)F)c2)cn1 [nilotinib]
Method in brief: as §1

[4] = compound: Cc1nc(Nc2n[nH]c3c2CN(C(=O)N[C@H](CN(C)C)c2ccccc2)C3(C)C)c2sccc2n1
Method in brief: as §1

[5] = compound: Cc1ncc(-c2ccnc(Nc3ccc(S(C)(=O)=O)cc3)n2)n1C(C)C
Method in brief: as §1

[6] = compound: Cn1cc(-c2ccc3c(c2)CCN3C(=O)Cc2cccc(C(F)(F)F)c2)c2c(N)ncnc21
Method in brief: as §1

[7] = compound: Cn1cc(-c2ccc3nnc(C(F)(F)c4ccc5ncccc5c4)n3n2)cn1
Method in brief: as §1

[8] = compound: Cn1cncc1[C@@](N)(c1ccc(Cl)cc1)c1ccc2c(c1)c(-c1cccc(Cl)c1)cc(=O)n2C [tipifarnib]
Method in brief: as §1

[9] = compound: FC(F)(F)c1ccc(/C=C/c2nc(COc3ccc(CCCCn4ccnn4)cc3)co2)cc1 [mubritinib]
Method in brief: as §1

[10] = compound: Cc1nc(Nc2ncc(C(=O)Nc3c(C)cccc3Cl)s2)cc(N2CCN(CCO)CC2)n1 [dasatinib]
Method in brief: as §1

UniProt Q9NXE4, sequence (Q9NXE4 whole entry, looked up): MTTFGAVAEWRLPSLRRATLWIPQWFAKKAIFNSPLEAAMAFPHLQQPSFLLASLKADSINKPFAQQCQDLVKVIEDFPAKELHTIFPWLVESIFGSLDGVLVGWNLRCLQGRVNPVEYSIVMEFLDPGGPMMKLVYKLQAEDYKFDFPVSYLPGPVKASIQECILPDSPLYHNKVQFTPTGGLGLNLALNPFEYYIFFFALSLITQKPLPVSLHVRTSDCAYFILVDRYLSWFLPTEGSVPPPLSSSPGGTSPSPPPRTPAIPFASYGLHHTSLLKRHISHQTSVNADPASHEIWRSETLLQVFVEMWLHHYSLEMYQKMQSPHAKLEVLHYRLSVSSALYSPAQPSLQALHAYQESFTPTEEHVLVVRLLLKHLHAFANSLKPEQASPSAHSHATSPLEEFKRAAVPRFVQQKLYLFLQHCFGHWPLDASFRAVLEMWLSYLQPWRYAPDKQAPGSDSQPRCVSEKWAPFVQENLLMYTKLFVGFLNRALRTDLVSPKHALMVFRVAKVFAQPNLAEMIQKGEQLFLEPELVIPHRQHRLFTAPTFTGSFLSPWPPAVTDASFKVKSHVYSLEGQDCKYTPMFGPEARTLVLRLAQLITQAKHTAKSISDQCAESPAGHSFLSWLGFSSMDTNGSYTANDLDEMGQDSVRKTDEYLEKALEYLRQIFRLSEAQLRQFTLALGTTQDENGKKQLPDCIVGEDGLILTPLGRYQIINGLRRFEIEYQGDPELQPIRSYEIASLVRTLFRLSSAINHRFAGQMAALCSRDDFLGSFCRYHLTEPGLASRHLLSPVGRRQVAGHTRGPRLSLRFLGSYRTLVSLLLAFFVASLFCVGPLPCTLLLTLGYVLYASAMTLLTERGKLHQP
UniProt Q13428, sequence (Q13428 whole entry, looked up): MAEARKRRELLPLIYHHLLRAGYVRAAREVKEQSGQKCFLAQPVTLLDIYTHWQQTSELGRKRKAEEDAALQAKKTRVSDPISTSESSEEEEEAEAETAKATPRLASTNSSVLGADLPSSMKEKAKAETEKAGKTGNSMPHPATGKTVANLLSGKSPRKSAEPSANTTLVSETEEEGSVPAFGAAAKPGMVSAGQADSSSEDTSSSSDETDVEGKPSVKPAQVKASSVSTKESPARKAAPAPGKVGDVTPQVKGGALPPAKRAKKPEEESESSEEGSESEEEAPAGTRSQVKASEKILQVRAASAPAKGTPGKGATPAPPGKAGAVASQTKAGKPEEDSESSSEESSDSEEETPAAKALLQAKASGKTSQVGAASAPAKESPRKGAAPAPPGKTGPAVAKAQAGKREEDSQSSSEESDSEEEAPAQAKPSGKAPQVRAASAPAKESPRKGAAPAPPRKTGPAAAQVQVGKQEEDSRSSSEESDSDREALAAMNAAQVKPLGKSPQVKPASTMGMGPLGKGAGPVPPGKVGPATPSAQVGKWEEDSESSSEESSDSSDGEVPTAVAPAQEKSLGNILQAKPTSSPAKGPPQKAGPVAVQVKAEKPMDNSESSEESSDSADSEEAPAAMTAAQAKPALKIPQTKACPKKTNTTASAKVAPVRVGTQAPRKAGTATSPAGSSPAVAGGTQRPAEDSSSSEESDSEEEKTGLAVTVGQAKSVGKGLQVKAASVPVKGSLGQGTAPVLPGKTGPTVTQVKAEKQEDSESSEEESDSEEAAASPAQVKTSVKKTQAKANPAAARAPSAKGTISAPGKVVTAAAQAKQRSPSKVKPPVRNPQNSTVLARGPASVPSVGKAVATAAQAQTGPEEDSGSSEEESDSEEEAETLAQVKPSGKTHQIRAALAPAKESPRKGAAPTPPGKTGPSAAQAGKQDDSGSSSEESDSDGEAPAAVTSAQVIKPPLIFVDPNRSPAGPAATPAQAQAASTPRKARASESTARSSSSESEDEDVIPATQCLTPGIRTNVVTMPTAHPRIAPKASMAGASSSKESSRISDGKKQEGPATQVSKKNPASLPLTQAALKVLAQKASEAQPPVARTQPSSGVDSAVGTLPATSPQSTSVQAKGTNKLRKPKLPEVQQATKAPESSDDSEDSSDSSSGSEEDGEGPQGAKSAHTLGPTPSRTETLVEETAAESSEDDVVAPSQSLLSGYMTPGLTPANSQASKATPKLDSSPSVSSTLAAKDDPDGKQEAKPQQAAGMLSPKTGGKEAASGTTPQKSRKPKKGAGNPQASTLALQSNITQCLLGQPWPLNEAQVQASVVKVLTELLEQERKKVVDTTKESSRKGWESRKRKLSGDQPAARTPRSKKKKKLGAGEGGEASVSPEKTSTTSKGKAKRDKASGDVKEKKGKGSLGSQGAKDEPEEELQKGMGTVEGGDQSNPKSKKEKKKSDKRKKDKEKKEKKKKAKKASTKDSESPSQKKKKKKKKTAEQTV
UniProt P78383, sequence (P78383 whole entry, looked up): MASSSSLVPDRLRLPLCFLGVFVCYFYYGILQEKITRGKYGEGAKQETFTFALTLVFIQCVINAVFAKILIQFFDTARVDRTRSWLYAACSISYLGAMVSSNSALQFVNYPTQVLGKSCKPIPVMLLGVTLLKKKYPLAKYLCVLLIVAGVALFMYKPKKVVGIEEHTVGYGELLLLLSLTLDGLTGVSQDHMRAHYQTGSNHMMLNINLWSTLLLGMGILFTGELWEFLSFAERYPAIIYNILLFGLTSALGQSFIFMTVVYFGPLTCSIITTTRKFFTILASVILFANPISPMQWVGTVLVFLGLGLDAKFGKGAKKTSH
UniProt Q12824, sequence (Q12824 whole entry, looked up): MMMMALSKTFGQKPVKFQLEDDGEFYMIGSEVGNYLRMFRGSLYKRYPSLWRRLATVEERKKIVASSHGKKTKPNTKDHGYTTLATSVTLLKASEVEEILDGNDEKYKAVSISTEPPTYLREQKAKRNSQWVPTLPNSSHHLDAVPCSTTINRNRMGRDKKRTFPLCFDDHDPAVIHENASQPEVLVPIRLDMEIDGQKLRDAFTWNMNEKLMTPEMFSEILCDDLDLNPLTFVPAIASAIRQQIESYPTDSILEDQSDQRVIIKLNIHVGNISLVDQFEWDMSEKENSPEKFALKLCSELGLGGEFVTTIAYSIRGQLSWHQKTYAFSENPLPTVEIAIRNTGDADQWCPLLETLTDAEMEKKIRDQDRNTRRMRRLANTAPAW
UniProt Q6PCB7, sequence (Q6PCB7 whole entry, looked up): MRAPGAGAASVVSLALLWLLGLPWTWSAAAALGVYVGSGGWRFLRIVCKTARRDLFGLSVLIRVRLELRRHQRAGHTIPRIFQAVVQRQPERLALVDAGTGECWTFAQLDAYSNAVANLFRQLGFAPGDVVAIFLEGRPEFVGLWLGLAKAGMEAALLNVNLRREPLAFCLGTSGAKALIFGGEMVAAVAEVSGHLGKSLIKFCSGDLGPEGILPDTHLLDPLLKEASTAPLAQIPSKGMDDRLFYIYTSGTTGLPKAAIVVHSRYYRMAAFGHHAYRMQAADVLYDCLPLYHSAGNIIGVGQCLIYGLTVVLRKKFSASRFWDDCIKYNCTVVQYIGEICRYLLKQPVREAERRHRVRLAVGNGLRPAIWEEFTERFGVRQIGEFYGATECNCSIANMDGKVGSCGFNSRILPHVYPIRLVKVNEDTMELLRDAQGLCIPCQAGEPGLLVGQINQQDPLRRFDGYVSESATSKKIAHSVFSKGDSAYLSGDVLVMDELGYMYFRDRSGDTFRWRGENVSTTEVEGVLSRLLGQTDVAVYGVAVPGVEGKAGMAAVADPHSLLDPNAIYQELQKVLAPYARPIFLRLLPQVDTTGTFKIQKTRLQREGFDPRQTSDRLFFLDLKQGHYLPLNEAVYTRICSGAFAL
UniProt Q92581, sequence (Q92581 whole entry, looked up): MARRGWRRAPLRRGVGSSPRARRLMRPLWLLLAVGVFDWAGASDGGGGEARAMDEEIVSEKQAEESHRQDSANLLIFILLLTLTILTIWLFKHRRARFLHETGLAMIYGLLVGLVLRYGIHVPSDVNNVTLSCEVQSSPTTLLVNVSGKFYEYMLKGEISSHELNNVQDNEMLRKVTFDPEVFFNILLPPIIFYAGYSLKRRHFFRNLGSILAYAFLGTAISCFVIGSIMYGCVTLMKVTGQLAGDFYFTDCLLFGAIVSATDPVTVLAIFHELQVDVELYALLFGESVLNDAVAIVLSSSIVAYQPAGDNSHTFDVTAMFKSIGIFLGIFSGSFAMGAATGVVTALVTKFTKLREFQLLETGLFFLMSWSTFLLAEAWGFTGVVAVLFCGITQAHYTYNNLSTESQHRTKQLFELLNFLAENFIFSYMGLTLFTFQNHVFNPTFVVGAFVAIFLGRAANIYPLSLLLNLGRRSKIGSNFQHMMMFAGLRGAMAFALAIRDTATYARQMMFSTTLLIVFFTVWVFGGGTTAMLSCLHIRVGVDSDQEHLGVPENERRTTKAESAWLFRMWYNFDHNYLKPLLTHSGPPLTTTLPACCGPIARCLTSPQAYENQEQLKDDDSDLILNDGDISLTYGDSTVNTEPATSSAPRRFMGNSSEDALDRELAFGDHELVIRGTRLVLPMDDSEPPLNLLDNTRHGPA
UniProt Q9BYN0, sequence (Q9BYN0 whole entry, looked up): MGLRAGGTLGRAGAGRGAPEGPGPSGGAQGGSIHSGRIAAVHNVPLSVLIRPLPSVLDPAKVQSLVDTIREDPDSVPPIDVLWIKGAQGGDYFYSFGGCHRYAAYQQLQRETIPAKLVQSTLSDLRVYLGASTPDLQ
UniProt O76062, sequence (O76062 whole entry, looked up): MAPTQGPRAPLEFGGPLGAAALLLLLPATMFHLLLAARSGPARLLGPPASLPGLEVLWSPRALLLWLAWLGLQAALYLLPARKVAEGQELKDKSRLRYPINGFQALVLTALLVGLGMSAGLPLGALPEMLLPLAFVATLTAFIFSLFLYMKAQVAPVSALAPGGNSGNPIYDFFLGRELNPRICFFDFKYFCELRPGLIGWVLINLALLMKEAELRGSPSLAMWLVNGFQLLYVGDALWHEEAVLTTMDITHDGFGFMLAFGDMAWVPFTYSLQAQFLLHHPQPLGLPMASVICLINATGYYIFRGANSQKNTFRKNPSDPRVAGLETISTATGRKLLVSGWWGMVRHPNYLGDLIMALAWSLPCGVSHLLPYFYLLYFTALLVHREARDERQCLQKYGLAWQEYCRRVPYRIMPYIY

Target	log2 fold change [1]	log2 fold change [2]	log2 fold change [3]	log2 fold change [4]	log2 fold change [5]	log2 fold change [6]	log2 fold change [7]	log2 fold change [8]	log2 fold change [9]	log2 fold change [10]
SRXN1 (UniProt Q9BYN0)	-0.011 (inactive)	-0.157 (inactive)	-0.017 (inactive)	-0.088 (inactive)	0.093 (inactive)	0.134 (inactive)	0.056 (inactive)	-0.149 (inactive)	0.127 (inactive)	
SLC44A2 isoform 2 (UniProt Q8IWA5)	0.058 (inactive)	-0.053 (inactive)	0.13 (inactive)	0.008 (inactive)	0.068 (inactive)	0.084 (inactive)	-0.076 (inactive)		0.045 (inactive)	0.064 (inactive)
SNW1 (UniProt Q13573)	-0.049 (inactive)	-0.071 (inactive)	0.004 (inactive)	0.067 (inactive)	0.088 (inactive)	-0.055 (inactive)	-0.043 (inactive)	0.026 (inactive)	-0.006 (inactive)	0.027 (inactive)
SSX2 (UniProt Q16385)	-0.098 (inactive)	-0.011 (inactive)	0.003 (inactive)	-0.061 (inactive)	-0.042 (inactive)	-0.039 (inactive)	0.012 (inactive)	-0.015 (inactive)	-0.048 (inactive)	0.014 (inactive)
TBC1D20 isoform 3 (UniProt Q96BZ9)	-0.03 (inactive)	-0.083 (inactive)	0.07 (inactive)	-0.023 (inactive)	0.033 (inactive)	0.121 (inactive)	0.233 (inactive)	-0.077 (inactive)	0.129 (inactive)	
SPG11 (UniProt Q96JI7)	-0.493 (inactive)	-0.584 (inactive)	-0.015 (inactive)	0.117 (inactive)	-0.006 (inactive)	-0.051 (inactive)	0.146 (inactive)	0.258 (inactive)	-0.009 (inactive)	0.065 (inactive)
SPIRE1 (UniProt Q08AE8)	-0.06 (inactive)	-0.194 (inactive)	0.007 (inactive)	0.063 (inactive)	-0.046 (inactive)	-0.155 (inactive)	-0.026 (inactive)		0.098 (inactive)	
TAX1BP1 (UniProt Q86VP1)	0.011 (inactive)	-0.095 (inactive)	-0.086 (inactive)	0.011 (inactive)	0.047 (inactive)	-0.068 (inactive)	0.027 (inactive)	0.092 (inactive)	0.045 (inactive)	-0.024 (inactive)
SSB (UniProt E7ERC4)		-0.025 (inactive)							-0.063 (inactive)	-0.528 (inactive)
SNX2 isoform 2 (UniProt O60749)	-0.163 (inactive)					0.16 (inactive)		-0.155 (inactive)		-0.097 (inactive)
TBP (UniProt P20226)	-0.039 (inactive)		0.008 (inactive)	0.093 (inactive)	0.079 (inactive)	-0.112 (inactive)	0.036 (inactive)	0.013 (inactive)	0.004 (inactive)	0.104 (inactive)
TCOF1 isoform 3 (UniProt Q13428)		-0.005 (inactive)					-0.419 (inactive)			
TC2N (UniProt Q8N9U0)			0.052 (inactive)	-0.71 (active)	-0.024 (inactive)		-0.153 (inactive)		0.176 (inactive)	0.068 (inactive)
SREBF1 isoform 4 (UniProt P36956)	-0.357 (inactive)								-0.004 (inactive)	-0.043 (inactive)
SLC46A1 (UniProt Q96NT5)		-0.016 (inactive)				-0.119 (inactive)				
TBC1D2 (UniProt Q9BYX2)		0.213 (inactive)							-0.085 (inactive)	
SLC35B1 isoform 2 (UniProt P78383)	-0.018 (inactive)		-0.065 (inactive)	0.052 (inactive)	-0.097 (inactive)	-0.13 (inactive)	-0.172 (inactive)		0.016 (inactive)	0.142 (inactive)
SP2 (UniProt Q02086)										0.001 (inactive)
TAOK2 (UniProt Q9UL54)		0.092 (inactive)	-0.032 (inactive)	0.048 (inactive)	-0.028 (inactive)		-0.093 (inactive)	0.014 (inactive)	0.01 (inactive)	
SLC27A1 (UniProt Q6PCB7)	0.047 (inactive)		-0.087 (inactive)	-0.009 (inactive)	0.079 (inactive)	-0.053 (inactive)	0.046 (inactive)	0.094 (inactive)	0.431 (active)	-0.152 (inactive)
SLC35B4 (UniProt Q969S0)	-0.12 (inactive)		0.027 (inactive)	0.016 (inactive)	0.1 (inactive)				0.032 (inactive)	
SLC35A1 (UniProt P78382)	0.005 (inactive)		-0.009 (inactive)	-0.055 (inactive)	-0.02 (inactive)	0.03 (inactive)	0.067 (inactive)	-0.022 (inactive)	0.049 (inactive)	0.036 (inactive)
TMBIM6 isoform 2 (UniProt P55061)	-0.135 (inactive)		-0.158 (inactive)	0.028 (inactive)	-0.037 (inactive)	0.063 (inactive)	-0.073 (inactive)	-0.269 (inactive)	0.036 (inactive)	-0.081 (inactive)

Target	log2 fold change [1]	log2 fold change [2]	log2 fold change [3]	log2 fold change [4]	log2 fold change [5]	log2 fold change [6]	log2 fold change [7]	log2 fold change [8]	log2 fold change [9]	log2 fold change [10]
SNRK (UniProt Q9NRH2)								-0.079 (inactive)		-0.061 (inactive)
TM7SF2 (UniProt O76062)			-0.113 (inactive)	-0.059 (inactive)	0.018 (inactive)	0.035 (inactive)	0.046 (inactive)	-0.067 (inactive)		-0.25 (inactive)
SMDT1 (UniProt Q9H4I9)	-0.138 (inactive)	0.006 (inactive)				0.137 (inactive)			0.068 (inactive)	0.005 (inactive)
SMARCA4 (UniProt P51532)	0.149 (inactive)	-0.118 (inactive)				-0.036 (inactive)	0.033 (inactive)	0.197 (inactive)	0.101 (inactive)	0.118 (inactive)
SLC35F6 (UniProt Q8N357)	-0.208 (inactive)		-0.037 (inactive)	-0.13 (inactive)	0.143 (inactive)	0.049 (inactive)	0.052 (inactive)	0.01 (inactive)	0.072 (inactive)	0.078 (inactive)
SPAG9 isoform 4 (UniProt O60271)	-0.301 (inactive)		0.073 (inactive)	-0.118 (inactive)	0.022 (inactive)	-0.072 (inactive)	0.11 (inactive)		0.074 (inactive)	
TCOF1 isoform 6 (UniProt Q13428)	0.137 (inactive)		-0.102 (inactive)	0.14 (inactive)	-0.033 (inactive)	0.07 (inactive)	-0.061 (inactive)		-0.091 (inactive)	
TM7SF3 (UniProt Q9NS93)	-0.147 (inactive)		-0.004 (inactive)	0.005 (inactive)	-0.029 (inactive)	-0.034 (inactive)	0.034 (inactive)	0.019 (inactive)	0.147 (inactive)	0.005 (inactive)
TANGO6 (UniProt Q9C0B7)	0.033 (inactive)		-0.018 (inactive)	-0.066 (inactive)	-0.006 (inactive)	0.083 (inactive)	-0.048 (inactive)	-0.067 (inactive)	0.042 (inactive)	-0.216 (inactive)
SOX5 (UniProt P35711)	-0.06 (inactive)		-0.437 (active)	-0.011 (inactive)	0.211 (inactive)	0.042 (inactive)	-0.039 (inactive)	0.027 (inactive)	0.064 (inactive)	
TDP1 (UniProt Q9NUW8)						-0.1 (inactive)				
SUN1 isoform 9 (UniProt O94901)		-0.036 (inactive)	-0.014 (inactive)	-0.115 (inactive)	-0.018 (inactive)	-0.141 (inactive)	-0.055 (inactive)	0.039 (inactive)	-0.021 (inactive)	0.007 (inactive)
SLC8B1 (UniProt Q6J4K2)	-0.149 (inactive)	0.006 (inactive)				-0.019 (inactive)	0.103 (inactive)	0.058 (inactive)		-0.012 (inactive)
THAP9 (UniProt Q9H5L6)	0.191 (inactive)		0.03 (inactive)	-0.009 (inactive)	-0.04 (inactive)	0.119 (inactive)	0.072 (inactive)		0.17 (inactive)	-0.082 (inactive)
SLC39A1 (UniProt Q9NY26)		0.116 (inactive)				-0.17 (inactive)				
SYK (UniProt P43405)	0.276 (inactive)					0.141 (inactive)	-0.041 (inactive)	0.075 (inactive)		-0.356 (inactive)
SLC38A2 (UniProt Q96QD8)	-0.112 (inactive)		-0.037 (inactive)	0.039 (inactive)	0.029 (inactive)	-0.055 (inactive)	0.029 (inactive)	-0.073 (inactive)	0.017 (inactive)	0.047 (inactive)
SSBP4 (UniProt U3KPY3)									0.046 (inactive)	
TAF6L (UniProt Q9Y6J9)		-0.078 (inactive)	0.032 (inactive)	-0.048 (inactive)	0.046 (inactive)	-0.106 (inactive)	-0.018 (inactive)	0.055 (inactive)	0.104 (inactive)	-0.224 (inactive)
SLC9A6 isoform 3 (UniProt Q92581)	-0.096 (inactive)					0.048 (inactive)		0.028 (inactive)		0.065 (inactive)
SMARCB1 (UniProt Q12824)		-0.277 (inactive)				-0.122 (inactive)				-0.059 (inactive)
SLC29A3 (UniProt Q9BZD2)	-0.111 (inactive)		-0.055 (inactive)	0.127 (inactive)	0.012 (inactive)	0.167 (inactive)	0.102 (inactive)	0.035 (inactive)	0.005 (inactive)	-0.059 (inactive)
SMPD4 isoform 2 (UniProt Q9NXE4)	-0.026 (inactive)	0.151 (inactive)				0.09 (inactive)		-0.111 (inactive)	0.108 (inactive)	-0.285 (inactive)
